Screening data (PubChem)
In the library only some 3.7% were active in any assay of this set; here they are far more common.
BRCA1 expr up: qHTS Assay to Identify Small Molecule Activators of BRCA1 Expression; MCF7-BRCA1-FFLuc reporter, luminescence, 48 h; response scale: scaled: vehicle 0%, 10 µM genistein 100%; Potency, µM (doses to about 46.1 µM), for inactives: at the top dose activation, usual class: activators; hit rate 1.1% among 380,000; also: potency is read from the fitted curve at half-maximal effect; nearly all actives have a fitted effect of over 80% in size
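Activators of BRCA1 expression were detected as increased firefly luciferase luminescence in engineered MCF7 cells after 48 h compound incubation. Signals were scaled to genistein 10 microM as full activation.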
DRD3 agonist: qHTS of D3 Dopamine Receptor Agonist: qHTS; max activation, %; hit rate 0.58% among 410,000; D3R DiscoveRx beta-arrestin cells, luminescence, 90 min; AID 652048, 2013; in the data active = max activation above about 30%; also: 0% is about no effect
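Agonist mode: compounds and dopamine controls were applied to plated cells for 90 min at 37 degrees C after an overnight attachment at 1500 cells/well. Luminescent read-out followed 30 - 60 minutes at room temperature with DiscoveRx detection reagent.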
PTHR1 agonist: qHTS for PTHR1 Agonists: Primary Screen. hit rate 0.075% among 410,000. AID 743266, 2014. Potency, µM (top dose mostly 115 µM), for the others: at the top dose activation, usual class: activators. HEK293 GP2 PTHR1 cells, GloSensor cAMP luminescence, 1 h; also: potency is read from the fitted curve at half-maximal effect; nearly all actives have a fitted effect of over 55% in size
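HEK-293-derived GP2 cells expressing PTHR1 and a GloSensor cAMP reporter, 3,000/well, plated overnight, given luciferin plus IBMX (each 0.5 mM as added) for 1 h at 37 °C, then compound for 1 h at 37 °C. Luminescence was read after 15 min at room temperature.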
DRD3 antagonist: qHTS of D3 Dopamine Receptor Antagonist: qHTS. hit rate 2.5% among 360,000. D3R cells, DiscoveRx beta-arrestin luminescence, antagonist mode; stronger effect = lower value. max response, negative = inhibition, %. AID 652054, 2013. D(3) dopamine receptor (Homo sapiens), P35462; in the data active = max response below about -50%; inconclusive = no clear call, values can overlap the other calls; also: % is scaled to controls: 0 for no effect and ±100 for the full control effect
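Cells plated overnight at 1500 cells/well, then exposed to library compounds with dopamine controls for 90 minutes at 37 degrees C. DiscoveRx reagent added for 30–60 minutes at room temperature; luminescence read, quantitative HTS format.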
B2AR arrestin: qHTS assay of beta-arrestin-biased ligands of beta2-adrenergic receptor | Beta-2 adrenergic receptor (Homo sapiens), P07550 | beta-arrestin recruitment to beta2AR, cell-based reporter | Potency, µM (highest dose often 46.1 µM), for inactives: at the highest dose activation, most hits filed as activators | hit rate 0.02% among 330,000;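 also: potency is read from the fitted curve at half-maximal effect; 0% = DMSO controls and full agonism = EC100 isoproterenol or metaproterenol; nearly all actives have a fitted effect of over 65% in size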
Target sequence (P07550 whole entry, looked up): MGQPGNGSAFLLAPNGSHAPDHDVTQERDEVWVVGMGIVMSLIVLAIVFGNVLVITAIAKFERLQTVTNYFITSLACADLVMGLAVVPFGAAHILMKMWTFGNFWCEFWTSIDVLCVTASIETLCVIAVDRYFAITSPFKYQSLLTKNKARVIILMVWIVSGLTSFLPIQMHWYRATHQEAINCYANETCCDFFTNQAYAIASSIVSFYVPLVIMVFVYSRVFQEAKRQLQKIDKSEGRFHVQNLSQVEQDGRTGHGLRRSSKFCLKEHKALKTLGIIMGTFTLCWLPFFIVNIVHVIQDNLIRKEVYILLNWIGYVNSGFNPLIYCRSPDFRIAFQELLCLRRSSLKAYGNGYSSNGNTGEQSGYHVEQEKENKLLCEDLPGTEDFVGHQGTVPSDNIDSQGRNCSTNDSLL
RGS4 inhibitor: Inhibitors of Regulator of G Protein Signaling (RGS) 4: qHTS; hit rate 0.039% among 390,000; Potency, µM (highest dose often 114 µM), for inactives: at the highest dose activity change, negative = inhibition, most hits filed as inhibitors; AID 504845, 2011; Transcreener GDP fluorescence polarization, RGS4-accelerated GTP hydrolysis; Regulator of G-protein signaling 4 (Homo sapiens), P49798; also: potency is read from the fitted curve at half-maximal effect; % is scaled to controls: 0 for no effect and ±100 for the full control effect; nearly all actives have a fitted effect of over 75% in size
Target sequence (P49798 whole entry, looked up): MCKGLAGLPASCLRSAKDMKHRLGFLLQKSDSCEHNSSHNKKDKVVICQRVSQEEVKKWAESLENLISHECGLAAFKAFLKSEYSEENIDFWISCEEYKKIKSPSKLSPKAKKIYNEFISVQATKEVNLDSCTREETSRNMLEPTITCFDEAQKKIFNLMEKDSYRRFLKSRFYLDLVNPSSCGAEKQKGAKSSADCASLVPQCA
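MLSMR compounds (23 nl, pin-transferred) preincubated 10 min at room temperature with a 500nM (2x) first reagent, then RGS4 at 900nM (2x) plus Transcreener GDP mix added; fluorescence polarization (620/688 nm) read before and after 90 min at 30 °C.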
* hit, by the source's call; i = inactive; ? = inconclusive; · = no result shown; [ ] = another dose, or the depositor's remark. Unless noted, calls follow the shape of the dose curve; as a rule, active = well fitted curve in the direction sought with a large enough effect; inconclusive = small, poorly fitted or top-dose-only effect, or another doubt; inactive = no such curve, though single readings can be large; an effect the other way counts as inactive or inconclusive.

SMILES	BRCA1 expr up	DRD3 agonist	PTHR1 agonist	DRD3 antagonist	B2AR arrestin	RGS4 inhibitor
c1ccc(-c2csc(NC3CCCCC3)n2)cc1	2.8µM*	-2	-22%	7	0%	-24%
CCCCOc1c(Cl)cc(C(=O)N(Cc2ccc(C)o2)C2CCS(=O)(=O)C2)cc1Cl (stereo not given)	·	-11	-23%	·	·	16%
O=Cc1ccc(OCc2ccc3ccccc3c2)cc1	4.5µM*	-5	-13%	-7	0%	-9%
Nc1nc(N)c(N=Nc2ccc(S(N)(=O)=O)cc2)c(=O)[nH]1	27%	-6	-16%	-55*	-1%	-5%
Cc1cc2oc(=O)cc(CN3CCN(Cc4ccccc4)CC3)c2cc1Cl	8%	-15	i	?	0%	-2%[11.4 µM]
CCOc1ccc(-c2ccc(SCC(=O)N3CCN(c4ccccc4)CC3)nn2)cc1	·	·	·	·	0%	·
COc1cc(C2NC(=O)NC(c3ccccc3)=C2C(C)=O)c(Br)c(Br)c1O (stereo not given)	-12%	0	i	-8	0%	-26%
CC(C)CNC(=O)C1(C)CCCN1C(=O)CCc1cccs1 (stereo not given)	-2%	-6	15%	0	·	·
CCOC(=O)/C=C/C(=O)Nc1cccc([N+](=O)[O-])c1	-61%	-5	-29%	-21	-1%	?
COc1ccc(/C=C\c2onc(C)c2S(=O)(=O)N2CCC(C(=O)Nc3cccc(C)c3C)CC2)cc1	·	6	i	·	·	-12%
Cc1ccc(S(=O)(=O)N(CC(O)CN2CCOCC2)c2cc(Cl)ccc2Cl)cc1 (stereo not given)	-11%	-18	i	-54*	0%	-1%[11.4 µM]
COc1ccc(C(=O)Nc2cnc(NC(=O)c3cccs3)cc2C)cc1	7.1µM*	13	i	12	0%	-15%
COC(=O)N1N=C(c2ccccc2)CC1(O)C(F)(F)F (stereo not given)	11µM*	-26	-7%[57.5 µM]	-12	-3%	13%
CN1CCCN(Cc2ccccc2Br)CC1	-2%	-10	?	-51*	0%	-13%
Cc1ccccc1OCC(=O)O/N=C(\N)Cc1cccs1	38%	-5	i	-8	0%	11%
CCC/C(=N\NC(=O)c1csc(C)c1C)c1cccs1	?	-10	-16%[57.5 µM]	-51*	-1%	29%
Cc1ccc(C(=O)Nc2ccc(Cl)cc2C)c(Cl)c1	3.2µM*	-3	-31%	-23	0%	11%
CCOC(=O)C1CCCN(Cc2cc(Br)ccc2OC)C1 (stereo not given)	-13%	-10	-8%	-60*	0%	6%
COc1ccc(CNCCCSc2ncccn2)c(OC)c1	10%	-4	i	-14	0%	-1%
Cc1ccc2c(CN3CC(C)CC(C)C3)cc(=O)oc2c1 (stereo not given)	-32%	-3	i	-4	0%	0%
Cc1cc(OCC(=O)NC2CCN(Cc3ccccc3)CC2)c2c(C)c(C)c(=O)oc2c1	-14%	-17	-23%	-82*	0%	32%
O=C(Cc1ccc(Cl)c(Cl)c1)OCC(=O)c1ccc[nH]1	-18%	3	-14%	-4	0%	-39%
COc1ccc(-c2cn(CC3CCCCC3)nn2)cc1	?	-7	i	4	0%	24%
CN(C)CCCN(C(=O)CCOc1ccccc1)c1nc2ccc(F)cc2s1	-86%	-24	i	-91*	0%	-44%
O=C(c1ccccc1)N1CCN(C(=O)c2ccccc2)c2ccccc21	-1%	-7	-7%	-12	·	0%
SMILES	BRCA1 expr up	DRD3 agonist	PTHR1 agonist	DRD3 antagonist	B2AR arrestin	RGS4 inhibitor
CCOC(=O)/C(=C\c1ccc(OC(F)F)cc1)C1=Nn2c(nnc2-c2ccc(Cl)cc2)SC1	-93%	-9	-53%	-90*	0%	-25%
Cc1noc(C)c1C(=O)OCC(=O)Nc1ccc(N2CCOCC2)cc1	6%	0	18µM*	3	0%	-29%
COc1cccc(/C=N/Nc2nc(Nc3ccc([N+](=O)[O-])cc3)nc(N3CCCC3)n2)c1O	-54%	-30	-4%	-119*	0%	-13%
O=C(Cc1cccs1)N1CCN(c2nc(-c3ccc(Cl)cc3)cs2)CC1	-42%	36*	i	53	-1%	4%
COc1cc(C(=O)NCC2CCCO2)ccc1OCc1ccccc1Cl (stereo not given)	15%	2	-37%	5	0%	42%
Cc1cnc2c(C)ccc(C)c2c1/C=C/c1ccc(N(C)C)cc1	-36%	·	·	·	·	·
CN1CCN(C2Cc3ccccc3Sc3ccc(Cl)cc32)CC1 (stereo not given)	-25%	0	i	0	0%	-19%[56.9 µM]
COc1ccccc1CNc1nc(NC(C)C)nc2cc(-c3ccccc3)sc12	-35%	-19	-8%	-64*	·	·
COc1ccc2[nH]cc(CCNC(=O)/C=C/[C@H]3O[C@@H](n4cnc5c(NC(=O)c6ccccc6)ncnc54)[C@H](O)[C@@H]3O)c2c1	3%	6	8%	20	·	·
CC(C)[C@H](NS(=O)(=O)c1ccccc1)C(=O)OCC(=O)NC(=O)c1cccn1C	-5%	5	i	-8	0%	-20%
COC(=O)c1ccc(NC(=O)Nc2cccc(F)c2)cc1	98%	9	-22%	4	-1%	3%
COc1ccc(CNC(=O)c2cnn(-c3ccc(C)cc3)c2C2CCN(C(=O)OC(C)(C)C)CC2)cc1	·	9	i	·	·	13%
O=[N+]([O-])c1cccc(Cl)c1NCCNS(=O)(=O)c1ccccc1	-3%	3	i	-56*	0%	-14%
CNc1nc(-c2ccc(OC)cc2)c(-c2ccc(OC)cc2)s1	0%	49*	i	-7	0%	27%
O=C(Nc1cc(C(=O)N2CCCC2)ccc1N1CCCC1)c1ccccc1F	-4%	61*	-18%[57.5 µM]	56	0%	18%
CCC(CC)NCc1ccc2c(c1)c1ccccc1n2CC	-74%	-7	i	0	0%	-73%[56.9 µM]
Cc1cc(C)n(-c2nc3ccccc3nc2Nc2ccc3[nH]c(=O)[nH]c3c2)n1	-17%	42*	-2%[57.5 µM]	25	0%	-2%
COc1ccc2nc(NC(=O)c3cc(C)oc3C)sc2c1	5µM*	12	i	-3	0%	-22%
O=C(Cn1nc2ccccc2n1)N/N=C/c1cc([N+](=O)[O-])ccc1O	-66%	1	i	-65*	0%	?
